Reference: paper PMC4552634, “A New Set of Chemical Starting Points with Plasmodium falciparum Transmission-Blocking Potential for Antimalarial Drug Discovery” (PLoS ONE, 2015)
Among all 13,000 compounds or so, about 3,200 (25%) showed an effect of 50% or more. The list shows a part of the results.

System: P. falciparum stage V gametocytes
Parameters: BacTiter-Glo ATP luminescence viability of purified stage V gametocytes in 384-well plates, per cent inhibition versus DMSO
Conditions: 48 h, 5 µM; inhibitor

Row | SMILES | % Inhibition [%]
1 | Cc1cc(OCCCN2CCCCC2)ccc1NC(=O)COc1ccc(Cl)cc1C(=O)c1cc(C#N)cc(C(F)(F)F)c1 [TCMDC-134827] | 50
2 | Cc1ccccc1C1CCN(C2CCC(NC(=O)/C=C/c3ccc4c(c3)OC(F)(F)O4)CC2)CC1 (centres unmarked) [TCMDC-133520] | -82.53
3 | Nc1nc(N)c2nc(C3CC=CCC3)c(N)nc2n1 (stereo not drawn) [TCMDC-141989] | 6.679
4 | COc1cc(NC(=O)/C=C/c2ccccc2OC(F)(F)F)cc(OCCN2CCN(CCN3CCOCC3)CC2)c1 [TCMDC-140929] | -8.825
5 | CCOc1ccc(-c2nonc2NC(=O)c2ccc(OC(C)C)cc2)cc1OCC [TCMDC-125276] | 7.159
6 | O=C(/C=C/c1ccc(Cl)c(Cl)c1)NC1CCN(CCCNC(=O)c2cccc(Cl)c2)CC1 [TCMDC-133356] | 10.9
7 | CC1CCCCC1N(C)C1CCN(CCCNC(=O)C=Cc2cccc(C(F)(F)F)c2)CC1 (centres unmarked) [TCMDC-124443] | 53.92
8 | O=C(/C=C/c1ccc(CNCCN2CCOCC2)cc1)NCCc1ccccc1 [TCMDC-140901] | -18.05
9 | Cc1ccccc1C1CCN(C2CCC(NC(=O)c3cc4cc(Cl)ccc4o3)CC2)CC1 (stereo not drawn) [TCMDC-134102] | -69.82
10 | Cc1ccc(NC(=O)c2ccc(CN3CCCN(CC4CCCCC4)CC3)cc2)cc1C [TCMDC-136425] | -18.57
11 | COc1cccc(CNC[C@@H](O)[C@H](Cc2ccccc2)NC(=O)c2cc(N3CCCC3=O)c3[nH]cc(C(C)C)c3c2)c1 [TCMDC-132584] | -12.1
12 | O=C(/C=C/c1ccc(Cl)c(Cl)c1)NCCCCCN1CCN(C(=O)Nc2cccc(F)c2)CC1 [TCMDC-135731] | 4.224
13 | COc1ccc(S(=O)(=O)NCC2CCCN(CCCCCNC(=O)/C=C/c3ccc(Cl)c(Cl)c3)C2)cc1 (centres unmarked) [TCMDC-139595] | 95.6
14 | COc1cccc(C2(C)CCN(CCCCNC(=O)c3ccc(NC(=O)c4ccc(Cl)cc4)cc3)CC2)c1 [TCMDC-138368] | -18.96
15 | NCCCNc1ccnc2cc(Cl)ccc12 [TCMDC-123921] | 17.37
16 | COCCOCCOCCn1ccc2c3c(N)nc(N)nc3ccc21 [TCMDC-137974] | 22.53
17 | CNC(=O)c1ccccc1Nc1nc(Nc2cccc(CS(C)(=O)=O)c2)ncc1C [TCMDC-133809] | 64.95
18 | CO/C(=C\C=C\c1cc2cc(Cl)c(Cl)cc2[nH]1)C(=O)NCCCN1CCN(c2cccc(Cl)c2)CC1 [TCMDC-139141] | 15.28
19 | COc1ccc2ncc(F)c(CCN3CC(O)C(CNCc4ccc(F)cc4)C3)c2n1 (centres unmarked) [TCMDC-136527] | 13.85
20 | CSC1=NC2(CC(c3cccc(C)c3)c3cc(Cl)c(O)cc3O2)CC(C)(C)N1 (centres unmarked) [TCMDC-125563] | 19.29
21 | COc1ccc(Nc2nccc(N3CCC(NC(=O)c4cccc(C#N)c4)C3)n2)cc1 (centres unmarked) [TCMDC-133609] | -14.42
22 | Cc1cccc2[nH]c(-c3ccc(-c4cccc(NC(=O)C(C)CN5CCN(C)CC5)c4)cc3)nc12 (stereo not drawn) [TCMDC-137144] | 36.55
23 | O=C(Nc1cc(C(F)(F)F)ccc1-n1cncn1)C1(c2ccccc2)CC1 [TCMDC-125454] | 25.16
24 | CCCC(C)Nc1nc(C)cc(N[C@@H](Cc2ccccc2)C(=O)NCc2ccc(C)cc2)n1 (some centres unmarked) [TCMDC-134894] | -11.47
25 | NC(N)=NN=Cc1ccccc1OCc1ccccc1Cl [TCMDC-124250] | 59.45
26 | CCOc1cc(Cc2cnc(N)nc2N)cc(OC)c1OC [TCMDC-137664] | -4.101

Row | SMILES | % Inhibition [%]
27 | COC(=O)Cn1c(C2CCN(CC3CCC(NC(=O)/C=C/c4ccc(Cl)c(Cl)c4)CC3)CC2)nc2ccccc21 (stereo not drawn) [TCMDC-140297] | -20.25
28 | Cc1[nH]c2ccccc2c1C(=O)C(C)Sc1nnc(-c2ccccc2Br)[nH]1 (centres unmarked) [TCMDC-125114] | 93.54
29 | CCOC(=O)c1ccc(NC(=O)NCCCC2CCCN(CCCCCNC(=O)/C=C/c3ccc(Cl)c(Cl)c3)C2)cc1 (centres unmarked) [TCMDC-139516] | 55.81
30 | CC(=O)Nc1cccc(CN(Cc2ccc(-c3ccc(CNCc4cccnc4)cn3)cc2)C(=O)Cc2cccnc2)c1 [TCMDC-141604] | -7.365
31 | Fc1ccc2nc(-c3cccc(-c4ccc(CN5CCN(c6cnccn6)CC5)cc4)c3)[nH]c2c1 [TCMDC-132679] | 21.91
32 | CN(C)Cc1cccc(-c2cc3c(-c4cnn(C)c4)c(Cl)cnc3[nH]2)c1 [TCMDC-134147] | -89.46
33 | COC(=O)[C@@H](NC(=O)[C@H](Cc1ccc(OC)c(OC)c1)Nc1ccc(C#N)c2ccccc12)c1ccc(O)cc1 [TCMDC-136637] | 53.18
34 | CCc1c[nH]c2c(N3CCCC3=O)cc(C(=O)N[C@@H](Cc3ccccc3)[C@H](O)CNC(C)(C)c3cccc(C(F)(F)F)c3)cc12 [TCMDC-134402] | 2.989
35 | O=C(Nc1ccc(OC2CCN(Cc3ccccc3)C2)c(Cl)c1)c1ccc(F)cc1 (stereo not drawn) [TCMDC-133972] | 8.518
36 | Cc1ncc(CN2CCC(C(=O)Nc3ccc(-c4nc5ccccc5o4)cc3)CC2)s1 [TCMDC-124675] | 0.01985
37 | CC(C)c1ccc2[nH]c(C(=O)NC3CCC(N4CCCc5ccc(C#N)cc5C4)CC3)cc2c1 (centres unmarked) [TCMDC-133503] | -23.75
38 | CCCCc1cc(N2CCC(NC(C)=O)C2)nc(Nc2ccc(C)cc2)n1 (stereo not drawn) [TCMDC-134020] | 11.89
39 | Cc1cc(NCC(c2ccccc2)c2ccccc2)nc(NCc2ccc(C(F)(F)F)cc2)n1 [TCMDC-138302] | 69.12
40 | CN(C)C1CCN(Cc2ccc(N3CCN(Cc4cccc5[nH]ccc45)CC3)nc2)CC1 [TCMDC-125091] | 12.57
41 | CN(C)CCOc1ccc2c(=O)cc(CCc3cccc(F)c3F)n(CC(=O)N(C)Cc3ccc(-c4ccc(C(F)(F)F)cc4)cc3)c2c1 [TCMDC-141375] | 124.4
42 | O=C(Nc1cccc(CN2CCCN(Cc3cccnc3)CC2)c1)c1ccc(Cl)c(Cl)c1 [TCMDC-141824] | 12.34
43 | O=C(C=Cc1ccc(Cl)c(Cl)c1)NCCCCCN1CCC(CCCNC(=O)C2CC2c2ccccc2)CC1 (stereo not drawn) [TCMDC-139572] | -16.95
44 | O=C(Cc1cccs1)NC(CCCN1CCC(Oc2cccc(Cl)c2)CC1)c1ccc(Cl)c(Cl)c1 (stereo not drawn) [TCMDC-141902] | -47.46
45 | Cc1cc2c(NC(=O)NC3CCN(CCc4cccc(Cl)c4)CC3)cccc2cn1 [TCMDC-141801] | 1.957
46 | COc1ccccc1N1CCN(CCCCNC(=O)c2ccc(NC(=O)c3cc(Cl)cc(Cl)c3)cc2)CC1 [TCMDC-138236] | 3.866
47 | Cc1ccccc1OCCCc1c(C)nc(N)nc1N [TCMDC-138070] | -46.3
48 | CC(C)CNCc1cccc(-c2cccc(CNc3ccc4ncccc4c3)c2)c1 [TCMDC-140718] | 9.838
49 | O=c1cc(NCCCCNCc2ccc(Br)c(Br)c2)[nH]c2ccccc12 [TCMDC-139308] | -72.79
50 | Fc1ccc2[nH]c3c(NCCN4CCCCC4)ncnc3c2c1 [TCMDC-123757] | -41.7
51 | O=C(Nc1ccc(-c2csc3nccn23)cc1)c1ccc(Cl)cc1 [TCMDC-137159] | 11.24
52 | CN(C)c1cc(NC(=O)Nc2ccccc2)c2ccccc2n1 [TCMDC-123521] | 30.25

Row | SMILES | % Inhibition [%]
53 | CN1C(=O)[C@H](NC(=O)[C@@H](Cc2ccccc2)NC(=S)Nc2ccccc2)N=C(c2ccccc2)c2ccccc21 [TCMDC-132115] | 12.99
54 | Cc1[nH]c(C)c(-c2ccc(Oc3ccc(OC(F)(F)F)cc3)cc2)c(=O)c1I [TCMDC-137387] | 20.63
55 | COc1ccc2ncc(F)c(CCN3CCC(CNCc4cccc5c4OCO5)CC3)c2n1 [TCMDC-135851] | -2.329
56 | CC=CCON1C(N)=NC(N)=NC1(C)C [TCMDC-131381] | 17.92
57 | CCN(CC)CCN(Cc1ccc(-c2ccc(C(F)(F)F)cc2)cc1)C(=O)Cn1c(CCC2CCCCC2)nc(=O)c2ccccc21 [TCMDC-141056] | 47.99
58 | CN1CCN(CCCN(Cc2cccc(-c3ccc(CNCCc4ccccc4)cc3)c2)C(=O)c2cccs2)CC1 [TCMDC-140568] | 106.4
59 | N#Cc1ccc2c(c1)CCN(CCC1CCC(NC(=O)/C=C/c3ccc4ccccc4c3)CC1)CC2 (stereo not drawn) [TCMDC-139779] | -26.43
60 | CCOCc1cnc(C)nc1CNC(=O)c1c(C)[nH]c2ccc(C)cc12 [TCMDC-125780] | 11.26
61 | O=C(Cc1ccccc1)NC(c1ccc(Cl)cc1)c1ccc2cccnc2c1O (centres unmarked) [TCMDC-124427] | 70.3
62 | O=C(NCCCCNCC(Cc1cccc(O)c1)c1ccccc1)c1ccc(NC(=O)c2ccc(Cl)cc2)cc1 (centres unmarked) [TCMDC-138563] | -50.17
63 | CN1CCC(Oc2ccc(NC(=O)c3ccc4c(=O)n(Cc5ccccc5)cnc4c3)cc2Cl)CC1 [TCMDC-132373] | -13.59
64 | Cc1cc(N(C)C2CCN(C)C2)nc(Nc2ccc(Cl)cc2)n1 (centres unmarked) [TCMDC-137010] | 65.31
65 | COc1cccc(C(=O)C2CC2CN(C)CCC(O)c2ccc(Cl)c(Cl)c2)c1 (centres unmarked) [TCMDC-136793] | 24.64
66 | Cc1noc(C)c1-c1ccc2c(Nc3ccccc3C(C)(C)C)c(C(=O)NCc3ccc4c(c3)OCO4)cnc2c1.Cl [TCMDC-136353] | 56.26
67 | Cc1cc(Cl)ccc1N(Cc1ccccc1)c1ccnc(Cl)n1 [TCMDC-138722] | -10.33
68 | CC(C)Nc1nc(NC2CCCCC2)nc(N2CCCCCCC2)n1 [TCMDC-139688] | -95.56
69 | O=C(NCCCCCN1CCC(c2c[nH]c3ccccc23)CC1)Nc1ccc(I)c(Cl)c1 [TCMDC-139202] | -23.12
70 | Cc1ccc(-c2cncc(-c3cc(NC4CCN(Cc5ccccc5)CC4)nc(-c4ccccc4)n3)c2)cc1 [TCMDC-125588] | 17.17
71 | Cc1[nH]c(C)c(-c2ccc(OCc3cc(C(F)(F)F)cc(C(F)(F)F)c3)nc2)c(=O)c1Cl [TCMDC-135814] | 52.24
72 | O=C1c2ccccc2CN1CCCN1CCC(Oc2ccc(F)cc2)CC1 [TCMDC-141252] | -41.1
73 | Cc1cc(Oc2cc(NC(=O)c3sc4ncn(Cc5ccccc5F)c(=O)c4c3C)cc([N+](=O)[O-])c2)ccc1Cl [TCMDC-125704] | 16.56
74 | CC(C)(C)c1ccc(-c2cc3c(ccc4nc(N)nc(N)c43)[nH]2)cc1 [TCMDC-137977] | 117.8
75 | N#CC(c1cccc(Cl)c1)c1ccc2c(C(F)(F)F)cc(C(F)(F)F)nc2n1 (centres unmarked) [TCMDC-125544] | 14.86
76 | Cc1cc(N[C@@H](CC(C)C)C(=O)NCCc2ccccc2)nc(NCCc2cccs2)n1 [TCMDC-134816] | 67
77 | O=C(Cc1ccccc1)NC(Nc1ccc([N+](=O)[O-])cc1)C(Cl)(Cl)Cl (centres unmarked) [TCMDC-125789] | 52.36
